Screens as filed in PubChem BioAssay.
An excerpt weighted towards active compounds, which were near 9.3% of everything screened.
NPC1 prom act: activators of NPC1 promoter. hit rate 2.4% among 320,000. Potency, µM (titrated, usually from 9.22 µM), without a hit: at the highest dose activation, usual class: activators. Huh7 NPC1 promoter luciferase reporter, 24 h; further: % of control where 0% means no effect; nearly all actives have a fitted effect of over 60% in size
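Huh7 cells stably carrying NPC1 promoter–luciferase, plated in Opti-MEM with 10% FBS for 2 h, were exposed to compound in DMSO for 24 h at 37 °C; luciferase reagent was added for 10 min and luminescence read.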
FLuc counter: firefly luciferase modulation, counter-screen for miR-21 project | P08659 | purified FLuc, Km substrates, luminescence inhibition | Potency, µM (highest dose often 57.5 µM), for the others: at the highest dose activity change, negative = inhibition, actives largely listed as inhibitors | hit rate 6.9% among 360,000;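 further: plate controls were vehicle for no effect and reference inhibitor for full effect; nearly all actives have a fitted effect of over 55% in size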
Target sequence (P08659 whole entry, looked up): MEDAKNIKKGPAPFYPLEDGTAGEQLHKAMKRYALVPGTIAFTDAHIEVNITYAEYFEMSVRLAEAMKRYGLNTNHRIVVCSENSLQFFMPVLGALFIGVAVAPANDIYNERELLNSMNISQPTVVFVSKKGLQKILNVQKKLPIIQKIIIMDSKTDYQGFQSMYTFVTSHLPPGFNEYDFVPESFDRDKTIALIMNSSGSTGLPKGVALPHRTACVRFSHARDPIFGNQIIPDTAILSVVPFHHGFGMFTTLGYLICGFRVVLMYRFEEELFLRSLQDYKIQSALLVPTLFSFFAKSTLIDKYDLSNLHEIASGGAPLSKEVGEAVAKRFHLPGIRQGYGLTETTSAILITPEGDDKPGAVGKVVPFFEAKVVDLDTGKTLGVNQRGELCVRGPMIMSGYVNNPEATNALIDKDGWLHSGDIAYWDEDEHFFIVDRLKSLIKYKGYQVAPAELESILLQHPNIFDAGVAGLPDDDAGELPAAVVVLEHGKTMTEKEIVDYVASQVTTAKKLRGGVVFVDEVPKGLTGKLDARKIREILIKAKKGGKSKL
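Purified P. pyralis luciferase, 10 nM final, with Km-level 10 uM D-luciferin and 10 uM ATP in 50 mM Tris acetate pH 7.5, 10 mM Mg acetate, 0.01% Tween-20, 0.05% BSA; 6-point qHTS titration about 60 µM downward; luminescence read.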
SMN2 splice enh: increases expression of the SMN2 splice variant; Potency, µM (titrated, usually from 46.1 µM), inactives show at the highest dose activity change, positive = activation, usual class: activators; HEK293 SMN2-luciferase splicing reporter, luminescence, 30-36 h; hit rate 2.8% among 210,000; further: % of control where 0% means no effect; nearly all actives have a fitted effect of over 55% in size
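HEK293 cells carry an SMN2 […]–luciferase reporter in which exon 7 inclusion puts luciferase in frame. Cells were plated 10-12 h before compound addition, then incubated 30-36 h at 37C. ONE-Glo luminescence was read; sodium butyrate at 4.5 mM final served as control.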
ELG1 DNA repair: inhibitors of ELG1-dependent DNA repair in HEK293T cells; HEK293T ELG1-luciferase reporter, luminescence, 16 h; DNA damage induced by 5-fluorouridine; Potency, µM (series often up to 46.1 µM), inactives show at the top dose activity change, negative = inhibition, hits mostly inhibitors; hit rate 2.3% among 330,000; further: on the % scale 0 is the no-effect control and ±100 the full control effect; nearly all actives have a fitted effect of over 55% in size
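Cells (2,000 per well) received 5-fluorouridine plus test compound or DMSO and were incubated 16 hr at 37 °C, 5% CO2. Luciferase activity was read by luminescence 30 min after ONE-Glo addition; signal suppression marked inhibition of damage-induced ELG1 function.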
ELG1 genotox: induces genotoxicity in HEK293T cells with luciferase-tagged ELG1 | Potency, µM (top dose mostly 46 µM), for inactives: at the highest dose activity change, positive = activation, most hits filed as activators | AID 504466 | HEK293T ELG1-luciferase reporter, luminescence, 16 h | hit rate 1.3% among 330,000; further: % of control where 0% means no effect; nearly all actives have a fitted effect of over 60% in size
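After overnight (16 hr) compound treatment at 37 °C, ELG1-luciferase HEK293T cells were lysed with ONE-Glo; luminescence quantified 30 min later at room temperature.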
Rab9 prom act: activates the Rab9 promoter; Huh7 Rab9 promoter-luciferase reporter, luminescence, 24 h; Potency, µM (highest dose often 9.22 µM), without a hit: at the highest dose activation, negative = inhibition, actives largely listed as activators; hit rate 2.8% among 320,000; further: % of control where 0% means no effect; nearly all actives have a fitted effect of over 60% in size
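Huh7 cells stably carrying Rab9 promoter–luciferase reporter, plated 1500 cells/well, compound added after 2 h and incubated 24 h at 37 °C; luciferase luminescence then read after 10 min with detection reagent.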
The depositor's hits bear a star. The call rests on the fitted dose curve; in most records, active means well fitted curve in the direction sought with a large enough effect; inconclusive means small, poorly fitted or top-dose-only effect, or another doubt; inactive means no such curve, though single readings can be large; an effect the other way counts as inactive or inconclusive. Potency means the concentration at half of the fitted maximal effect.

What do the screens show for `CCc1ccc(N(CC(=O)NC(C)(C)C)C(=O)CCC(=O)Nc2ccccn2)cc1`?
NPC1 prom act: 2%; FLuc counter: -1%; ELG1 DNA repair: 0%; ELG1 genotox: 0%; Rab9 prom act: 0%

What do the screens show for `CC1CCC/C(=C\Nc2ccc(O)cc2)C1=O` (stereo not given)?
NPC1 prom act: 2%; FLuc counter: 21µM*; SMN2 splice enh: -11%; ELG1 DNA repair: inconclusive; ELG1 genotox: 18µM*; Rab9 prom act: inconclusive

How did Cc1cccc(NC2=C/C(=N/S(=O)(=O)c3cccs3)c3ccccc3C2=O)c1 do in these assays?
NPC1 prom act: -42%; FLuc counter: -21%; SMN2 splice enh: -94%; ELG1 DNA repair: 4.1µM*; ELG1 genotox: -10%; Rab9 prom act: -35%

Results for O=C(CSc1nc(-c2ccccc2)ns1)NCC1CCCO1 (stereo not given) ?
NPC1 prom act: inconclusive; FLuc counter: inconclusive; ELG1 DNA repair: inconclusive; ELG1 genotox: inconclusive; Rab9 prom act: 28%

How did CC(C)c1ccc(NC(=O)C2CC(=O)Nc3nc4ccccc4n32)cc1 (stereo not given) do in these assays?
NPC1 prom act: 1%; FLuc counter: 0%; ELG1 DNA repair: -4%; ELG1 genotox: 4%; Rab9 prom act: -3%

Results for COc1cc2c(-c3ccccc3C)nc3c(c(C)nn3-c3ccccc3)c2cc1OC ?
FLuc counter: -1%; SMN2 splice enh: -14%

What do the screens show for `COc1ccccc1NC(=O)Cc1nnc(SCC(=O)NC2CCCCC2C)n1C` (stereo not given)?
NPC1 prom act: -4%; FLuc counter: -3%; ELG1 DNA repair: -1%; ELG1 genotox: 0%; Rab9 prom act: -4%

Results for CC(=O)c1cccc(NC(=O)CSc2nc3ccccc3nc2Cc2ccc(F)cc2)c1 ?
FLuc counter: 2%

Results for CCOC(=O)c1ccc(Nc2cnc3ccccc3n2)cc1 ?
NPC1 prom act: 2.2µM*; FLuc counter: 2.4µM*; SMN2 splice enh: 13µM*; ELG1 DNA repair: inconclusive; ELG1 genotox: 9.2µM*; Rab9 prom act: 1.8µM*

What do the screens show for `Cc1cc(C(=O)N/N=C/c2cccc(OC(=O)c3ccco3)c2)n[nH]1`?
NPC1 prom act: 2%; FLuc counter: 17µM*; SMN2 splice enh: inconclusive; ELG1 DNA repair: inconclusive; ELG1 genotox: 8%; Rab9 prom act: 8%

Results for Oc1[nH]c2ccccc2c1/C=N/N1CCCCC1 ?
NPC1 prom act: 4%; FLuc counter: -17%; SMN2 splice enh: -12%; ELG1 DNA repair: inconclusive; ELG1 genotox: 0%; Rab9 prom act: 4%

What do the screens show for `O=C(NCCc1ccccc1)C1=COCCO1`?
NPC1 prom act: 2.5µM*; FLuc counter: 17µM*; ELG1 DNA repair: inconclusive; ELG1 genotox: inconclusive; Rab9 prom act: 3.2µM*

What do the screens show for `CCOc1ccccc1NC(=O)CSc1c2c(nc3ccc(Cl)cc13)CCCC2`?
FLuc counter: -3%; SMN2 splice enh: 4%

Results for CCCCC/C=C\C\C=C/C=C/C=C/[C@@H](SC[C@H](N)C(=O)NCC(=O)O)[C@@H](O)CCCC(=O)O ?
SMN2 splice enh: -10%

What do the screens show for `CCOC(=O)Cc1csc(NC(=O)COc2ccccc2OC)n1`?
NPC1 prom act: 3%; FLuc counter: -4%; ELG1 DNA repair: 2%; ELG1 genotox: 0%; Rab9 prom act: 3%

What do the screens show for `O=C(Nc1ccc(F)c(Cl)c1)c1ccc2c(Cl)c3c(nc2c1)CCCC3`?
FLuc counter: -3%; SMN2 splice enh: 7%

Results for O=C(N/N=C/c1cccs1)c1n[nH]c2c1CCCC2 ?
NPC1 prom act: inconclusive; FLuc counter: 0.85µM*; ELG1 DNA repair: inconclusive; ELG1 genotox: inconclusive; Rab9 prom act: 0.1µM*

What do the screens show for `CCC(C)N1C(=O)S/C(=C/c2ccc(N3CCOCC3)cc2C)C1=O` (stereo not given)?
NPC1 prom act: inconclusive; FLuc counter: 7.6µM*; SMN2 splice enh: -16%; ELG1 DNA repair: inconclusive; ELG1 genotox: 15%; Rab9 prom act: inconclusive
